# What was measured:
# [1] = biological target: T1, Ephrin type-B receptor 2 (Homo sapiens) (UniProt P29323); conditions: at 1 µM
# T1 sequence (whole entry): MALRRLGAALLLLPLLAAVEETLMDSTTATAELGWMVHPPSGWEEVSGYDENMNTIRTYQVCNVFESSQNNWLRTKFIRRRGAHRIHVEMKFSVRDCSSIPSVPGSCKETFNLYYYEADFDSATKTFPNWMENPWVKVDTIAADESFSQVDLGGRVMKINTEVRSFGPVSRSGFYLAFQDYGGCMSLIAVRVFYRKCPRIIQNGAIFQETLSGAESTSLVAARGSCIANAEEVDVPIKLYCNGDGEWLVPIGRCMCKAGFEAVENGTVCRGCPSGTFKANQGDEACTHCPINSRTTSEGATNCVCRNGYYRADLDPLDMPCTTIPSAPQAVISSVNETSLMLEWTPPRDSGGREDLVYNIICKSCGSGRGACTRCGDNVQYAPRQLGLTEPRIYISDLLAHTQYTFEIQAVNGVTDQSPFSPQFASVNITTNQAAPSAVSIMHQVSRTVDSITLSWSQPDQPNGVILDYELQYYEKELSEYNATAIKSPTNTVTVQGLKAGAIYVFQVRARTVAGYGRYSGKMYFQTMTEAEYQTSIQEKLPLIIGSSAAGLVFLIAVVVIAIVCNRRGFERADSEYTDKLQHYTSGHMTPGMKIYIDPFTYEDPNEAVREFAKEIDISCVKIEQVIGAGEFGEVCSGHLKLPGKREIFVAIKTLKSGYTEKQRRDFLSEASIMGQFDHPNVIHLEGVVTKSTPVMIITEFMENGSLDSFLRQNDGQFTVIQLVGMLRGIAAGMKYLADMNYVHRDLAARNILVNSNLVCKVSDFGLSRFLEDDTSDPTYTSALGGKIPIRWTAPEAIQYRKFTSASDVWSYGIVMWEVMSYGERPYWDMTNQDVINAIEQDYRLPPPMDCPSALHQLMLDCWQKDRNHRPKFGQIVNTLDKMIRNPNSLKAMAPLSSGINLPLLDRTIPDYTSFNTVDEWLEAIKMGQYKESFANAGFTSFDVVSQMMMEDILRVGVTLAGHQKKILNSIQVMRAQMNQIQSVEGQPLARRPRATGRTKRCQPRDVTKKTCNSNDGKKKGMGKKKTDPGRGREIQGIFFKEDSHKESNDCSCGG
# [2] = biological target: T2, Ephrin type-B receptor 3 (Homo sapiens) (UniProt P54753); conditions: at 0.1 µM
# T2 sequence (whole entry): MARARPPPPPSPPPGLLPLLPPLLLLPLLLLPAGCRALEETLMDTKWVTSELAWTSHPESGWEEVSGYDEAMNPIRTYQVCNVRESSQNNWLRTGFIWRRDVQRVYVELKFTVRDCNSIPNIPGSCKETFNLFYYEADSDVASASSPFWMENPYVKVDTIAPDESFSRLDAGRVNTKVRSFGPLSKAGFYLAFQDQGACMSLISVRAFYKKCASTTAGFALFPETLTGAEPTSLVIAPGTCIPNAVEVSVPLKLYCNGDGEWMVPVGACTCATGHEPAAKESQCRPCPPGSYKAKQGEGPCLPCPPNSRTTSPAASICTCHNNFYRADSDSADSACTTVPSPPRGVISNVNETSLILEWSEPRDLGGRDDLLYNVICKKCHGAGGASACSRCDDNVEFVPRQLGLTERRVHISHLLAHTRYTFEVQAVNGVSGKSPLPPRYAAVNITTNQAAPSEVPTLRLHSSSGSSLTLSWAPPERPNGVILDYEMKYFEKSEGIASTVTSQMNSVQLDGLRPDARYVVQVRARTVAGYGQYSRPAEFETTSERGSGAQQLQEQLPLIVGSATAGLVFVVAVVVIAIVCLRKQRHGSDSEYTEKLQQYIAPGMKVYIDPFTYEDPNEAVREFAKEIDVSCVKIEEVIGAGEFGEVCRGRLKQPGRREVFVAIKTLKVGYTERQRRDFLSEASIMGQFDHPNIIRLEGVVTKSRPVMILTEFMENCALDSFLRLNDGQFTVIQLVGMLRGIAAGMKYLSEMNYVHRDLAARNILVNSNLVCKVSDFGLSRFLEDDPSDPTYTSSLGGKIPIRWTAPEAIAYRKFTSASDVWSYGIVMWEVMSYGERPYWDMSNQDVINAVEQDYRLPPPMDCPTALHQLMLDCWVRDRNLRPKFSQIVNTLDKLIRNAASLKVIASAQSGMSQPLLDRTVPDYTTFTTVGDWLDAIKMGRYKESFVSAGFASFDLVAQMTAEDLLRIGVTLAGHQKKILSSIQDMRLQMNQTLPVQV
# [3] = biological target: T2, Ephrin type-B receptor 3 (Homo sapiens); conditions: at 1 µM
# [4] = biological target: T3, Ephrin type-B receptor 4 (Homo sapiens) (UniProt P54760); conditions: at 0.1 µM
# T3 sequence (whole entry): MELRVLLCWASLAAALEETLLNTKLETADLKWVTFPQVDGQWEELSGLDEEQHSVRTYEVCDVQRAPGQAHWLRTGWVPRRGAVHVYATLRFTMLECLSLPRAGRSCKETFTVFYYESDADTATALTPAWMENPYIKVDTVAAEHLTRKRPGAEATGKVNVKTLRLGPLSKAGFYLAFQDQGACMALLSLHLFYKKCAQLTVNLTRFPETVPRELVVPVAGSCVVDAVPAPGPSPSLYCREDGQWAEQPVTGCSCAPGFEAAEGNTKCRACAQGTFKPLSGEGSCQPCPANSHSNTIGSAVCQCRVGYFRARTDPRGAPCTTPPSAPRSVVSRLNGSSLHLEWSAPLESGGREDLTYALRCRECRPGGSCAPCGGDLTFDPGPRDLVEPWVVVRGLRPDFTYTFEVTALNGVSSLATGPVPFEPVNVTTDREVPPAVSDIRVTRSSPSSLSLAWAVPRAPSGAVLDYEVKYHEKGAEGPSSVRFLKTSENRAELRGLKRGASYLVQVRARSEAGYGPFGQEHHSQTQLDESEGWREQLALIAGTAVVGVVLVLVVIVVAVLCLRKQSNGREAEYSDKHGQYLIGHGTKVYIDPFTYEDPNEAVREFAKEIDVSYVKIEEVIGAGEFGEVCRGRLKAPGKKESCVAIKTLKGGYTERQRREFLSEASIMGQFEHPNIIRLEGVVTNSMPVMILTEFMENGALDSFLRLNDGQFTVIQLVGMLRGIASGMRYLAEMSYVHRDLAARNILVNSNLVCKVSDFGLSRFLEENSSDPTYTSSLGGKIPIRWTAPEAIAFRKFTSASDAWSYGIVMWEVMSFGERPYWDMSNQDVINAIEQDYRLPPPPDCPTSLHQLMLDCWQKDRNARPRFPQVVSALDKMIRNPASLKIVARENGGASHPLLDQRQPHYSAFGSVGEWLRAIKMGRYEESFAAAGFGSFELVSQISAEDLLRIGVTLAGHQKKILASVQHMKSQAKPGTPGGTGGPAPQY
# [5] = biological target: T3, Ephrin type-B receptor 4 (Homo sapiens); conditions: at 1 µM
# [6] = biological target: Receptor tyrosine-protein kinase erbB-2 (Homo sapiens) (UniProt P04626); conditions: at 0.1 µM
# [7] = biological target: Receptor tyrosine-protein kinase erbB-2 (Homo sapiens) (UniProt P04626); conditions: at 1 µM
# [8] = biological target: Receptor tyrosine-protein kinase erbB-4 (Homo sapiens) (UniProt Q15303); conditions: at 0.1 µM
# Receptor tyrosine-protein kinase erbB-4 (Homo sapiens), sequence (Q15303 whole entry): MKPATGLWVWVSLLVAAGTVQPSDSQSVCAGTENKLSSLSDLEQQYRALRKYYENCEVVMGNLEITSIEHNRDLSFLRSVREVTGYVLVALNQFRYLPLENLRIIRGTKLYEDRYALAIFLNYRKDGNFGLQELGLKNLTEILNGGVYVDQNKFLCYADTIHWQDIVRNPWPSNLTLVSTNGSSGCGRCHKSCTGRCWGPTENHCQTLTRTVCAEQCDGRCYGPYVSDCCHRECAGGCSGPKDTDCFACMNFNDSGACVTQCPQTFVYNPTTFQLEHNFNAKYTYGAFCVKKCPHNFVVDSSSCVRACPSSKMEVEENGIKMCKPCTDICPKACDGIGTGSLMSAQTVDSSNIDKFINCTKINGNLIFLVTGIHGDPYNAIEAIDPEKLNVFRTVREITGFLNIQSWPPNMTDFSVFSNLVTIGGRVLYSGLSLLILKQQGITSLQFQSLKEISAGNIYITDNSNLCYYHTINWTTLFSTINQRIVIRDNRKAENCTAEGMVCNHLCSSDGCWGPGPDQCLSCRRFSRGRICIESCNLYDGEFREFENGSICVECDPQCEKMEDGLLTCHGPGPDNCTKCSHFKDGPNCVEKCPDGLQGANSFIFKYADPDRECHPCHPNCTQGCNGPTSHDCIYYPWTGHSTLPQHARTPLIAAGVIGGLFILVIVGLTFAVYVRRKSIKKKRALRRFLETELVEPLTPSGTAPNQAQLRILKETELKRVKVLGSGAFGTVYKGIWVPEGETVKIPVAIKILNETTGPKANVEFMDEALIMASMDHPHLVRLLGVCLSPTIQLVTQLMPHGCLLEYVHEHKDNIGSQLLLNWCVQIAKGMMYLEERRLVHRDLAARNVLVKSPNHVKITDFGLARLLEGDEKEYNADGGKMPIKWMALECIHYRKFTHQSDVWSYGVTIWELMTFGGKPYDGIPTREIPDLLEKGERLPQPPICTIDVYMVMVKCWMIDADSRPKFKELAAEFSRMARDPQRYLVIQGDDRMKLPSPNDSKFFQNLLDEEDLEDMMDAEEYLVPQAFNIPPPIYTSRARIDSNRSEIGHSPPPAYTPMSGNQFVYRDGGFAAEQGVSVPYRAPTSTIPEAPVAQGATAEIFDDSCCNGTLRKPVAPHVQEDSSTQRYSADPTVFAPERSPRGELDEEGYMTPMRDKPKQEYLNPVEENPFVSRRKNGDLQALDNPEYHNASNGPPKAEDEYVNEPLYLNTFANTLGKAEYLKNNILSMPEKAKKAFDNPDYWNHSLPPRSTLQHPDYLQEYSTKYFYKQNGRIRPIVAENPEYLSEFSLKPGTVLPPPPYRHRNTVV
# [9] = biological target: Receptor tyrosine-protein kinase erbB-4 (Homo sapiens) (UniProt Q15303); conditions: at 1 µM
# [10] = biological target: Tyrosine-protein kinase Fer (Homo sapiens) (UniProt P16591); conditions: at 0.1 µM
# Tyrosine-protein kinase Fer (Homo sapiens), sequence (P16591 whole entry, looked up): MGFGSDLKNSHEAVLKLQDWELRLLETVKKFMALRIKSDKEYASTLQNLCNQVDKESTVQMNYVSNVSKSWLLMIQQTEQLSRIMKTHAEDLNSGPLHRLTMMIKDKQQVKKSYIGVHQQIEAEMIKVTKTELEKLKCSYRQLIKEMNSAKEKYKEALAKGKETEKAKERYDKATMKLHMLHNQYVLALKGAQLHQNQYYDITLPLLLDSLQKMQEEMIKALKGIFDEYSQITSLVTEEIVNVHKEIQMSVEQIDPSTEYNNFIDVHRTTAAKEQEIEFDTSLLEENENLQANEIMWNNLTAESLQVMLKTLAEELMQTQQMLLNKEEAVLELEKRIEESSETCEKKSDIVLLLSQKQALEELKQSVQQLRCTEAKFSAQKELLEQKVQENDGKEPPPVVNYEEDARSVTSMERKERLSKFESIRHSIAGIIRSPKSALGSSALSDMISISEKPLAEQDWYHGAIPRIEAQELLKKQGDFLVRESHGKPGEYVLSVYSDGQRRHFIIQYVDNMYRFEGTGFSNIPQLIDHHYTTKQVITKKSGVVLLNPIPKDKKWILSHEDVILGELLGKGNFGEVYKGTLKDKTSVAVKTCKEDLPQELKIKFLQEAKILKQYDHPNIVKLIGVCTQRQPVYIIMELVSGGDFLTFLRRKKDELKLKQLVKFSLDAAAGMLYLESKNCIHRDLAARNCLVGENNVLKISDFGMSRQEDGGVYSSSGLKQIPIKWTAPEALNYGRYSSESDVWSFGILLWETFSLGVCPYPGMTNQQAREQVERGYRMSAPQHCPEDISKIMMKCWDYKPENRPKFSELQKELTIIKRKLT
# [11] = biological target: Tyrosine-protein kinase Fer (Homo sapiens) (UniProt P16591); conditions: at 1 µM
# [12] = biological target: Tyrosine-protein kinase Fes/Fps (Homo sapiens) (UniProt P07332); conditions: at 0.1 µM
# Tyrosine-protein kinase Fes/Fps (Homo sapiens), sequence (P07332 whole entry): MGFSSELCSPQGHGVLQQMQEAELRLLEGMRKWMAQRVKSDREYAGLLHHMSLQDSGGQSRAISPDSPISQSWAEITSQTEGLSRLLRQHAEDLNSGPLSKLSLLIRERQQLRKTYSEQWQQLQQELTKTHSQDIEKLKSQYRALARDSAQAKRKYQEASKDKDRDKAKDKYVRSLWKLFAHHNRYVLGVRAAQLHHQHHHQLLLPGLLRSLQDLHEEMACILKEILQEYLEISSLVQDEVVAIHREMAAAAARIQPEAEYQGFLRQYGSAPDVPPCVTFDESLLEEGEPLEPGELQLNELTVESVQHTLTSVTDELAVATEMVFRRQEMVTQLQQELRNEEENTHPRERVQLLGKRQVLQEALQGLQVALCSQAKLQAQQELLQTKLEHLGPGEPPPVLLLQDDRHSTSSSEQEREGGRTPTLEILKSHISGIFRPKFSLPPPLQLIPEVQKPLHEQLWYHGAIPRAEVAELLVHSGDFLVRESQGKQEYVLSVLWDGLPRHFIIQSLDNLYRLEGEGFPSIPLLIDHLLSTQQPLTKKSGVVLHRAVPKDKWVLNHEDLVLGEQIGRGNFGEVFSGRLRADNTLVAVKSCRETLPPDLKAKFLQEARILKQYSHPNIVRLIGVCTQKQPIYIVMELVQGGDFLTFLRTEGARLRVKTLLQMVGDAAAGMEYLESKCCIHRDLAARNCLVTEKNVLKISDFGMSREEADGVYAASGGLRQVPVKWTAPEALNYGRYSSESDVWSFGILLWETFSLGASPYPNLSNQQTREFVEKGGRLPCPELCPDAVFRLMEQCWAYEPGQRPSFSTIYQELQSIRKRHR
# [13] = biological target: Tyrosine-protein kinase Fes/Fps (Homo sapiens) (UniProt P07332); conditions: at 1 µM
# [14] = biological target: Fibroblast growth factor receptor 1 (Homo sapiens) (UniProt P11362); conditions: at 0.1 µM
# Fibroblast growth factor receptor 1 (Homo sapiens), sequence (P11362 22-822 limits assumed): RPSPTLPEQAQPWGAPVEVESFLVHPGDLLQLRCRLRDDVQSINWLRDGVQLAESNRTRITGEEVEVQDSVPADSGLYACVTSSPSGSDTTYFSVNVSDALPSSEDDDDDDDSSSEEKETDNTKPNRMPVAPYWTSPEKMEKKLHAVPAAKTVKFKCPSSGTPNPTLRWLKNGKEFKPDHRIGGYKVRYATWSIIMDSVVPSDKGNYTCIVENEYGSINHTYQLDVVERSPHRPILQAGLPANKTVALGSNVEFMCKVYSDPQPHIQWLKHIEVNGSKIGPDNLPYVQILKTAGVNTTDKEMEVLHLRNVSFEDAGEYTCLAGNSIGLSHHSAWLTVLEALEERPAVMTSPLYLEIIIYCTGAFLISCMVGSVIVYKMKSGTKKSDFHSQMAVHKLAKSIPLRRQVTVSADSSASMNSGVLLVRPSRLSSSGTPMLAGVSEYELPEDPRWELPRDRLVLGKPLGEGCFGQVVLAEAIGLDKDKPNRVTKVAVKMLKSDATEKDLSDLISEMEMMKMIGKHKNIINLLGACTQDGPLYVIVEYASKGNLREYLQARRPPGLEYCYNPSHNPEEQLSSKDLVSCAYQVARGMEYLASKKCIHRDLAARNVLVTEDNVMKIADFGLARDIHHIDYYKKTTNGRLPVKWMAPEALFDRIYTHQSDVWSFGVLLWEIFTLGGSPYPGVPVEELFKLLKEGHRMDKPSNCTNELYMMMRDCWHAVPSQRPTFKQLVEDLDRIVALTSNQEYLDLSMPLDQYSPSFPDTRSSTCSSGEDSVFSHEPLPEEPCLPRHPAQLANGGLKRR
# [15] = biological target: Fibroblast growth factor receptor 1 (Homo sapiens) (UniProt P11362); conditions: at 1 µM
# [16] = biological target: Fibroblast growth factor receptor 2 (Homo sapiens) (UniProt P21802); conditions: at 0.1 µM
# Fibroblast growth factor receptor 2 (Homo sapiens), sequence (P21802 22-821 limits assumed): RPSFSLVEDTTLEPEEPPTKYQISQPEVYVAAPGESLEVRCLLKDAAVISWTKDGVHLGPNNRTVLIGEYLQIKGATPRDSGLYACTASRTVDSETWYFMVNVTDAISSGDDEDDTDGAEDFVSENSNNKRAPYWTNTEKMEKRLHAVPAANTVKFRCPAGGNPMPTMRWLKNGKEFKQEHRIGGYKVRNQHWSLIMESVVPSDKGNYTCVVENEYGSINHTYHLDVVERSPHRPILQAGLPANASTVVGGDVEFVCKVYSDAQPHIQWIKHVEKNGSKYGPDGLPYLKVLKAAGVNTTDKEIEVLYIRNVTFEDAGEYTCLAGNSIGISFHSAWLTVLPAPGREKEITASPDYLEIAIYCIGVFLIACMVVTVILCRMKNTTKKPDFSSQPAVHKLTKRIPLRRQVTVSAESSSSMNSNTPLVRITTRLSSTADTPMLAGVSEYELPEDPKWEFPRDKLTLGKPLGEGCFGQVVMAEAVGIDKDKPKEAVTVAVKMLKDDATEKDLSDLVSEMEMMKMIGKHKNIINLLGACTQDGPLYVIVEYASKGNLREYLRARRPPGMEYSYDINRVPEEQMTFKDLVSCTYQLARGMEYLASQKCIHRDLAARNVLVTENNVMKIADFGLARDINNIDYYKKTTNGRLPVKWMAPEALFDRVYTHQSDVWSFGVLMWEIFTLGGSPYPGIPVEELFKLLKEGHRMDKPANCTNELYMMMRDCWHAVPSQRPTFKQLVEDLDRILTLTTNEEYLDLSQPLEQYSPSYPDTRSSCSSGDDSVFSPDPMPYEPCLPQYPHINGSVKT
# [17] = biological target: Fibroblast growth factor receptor 2 (Homo sapiens) (UniProt P21802); conditions: at 1 µM
# [18] = biological target: Fibroblast growth factor receptor 3 (Homo sapiens) (UniProt P22607); conditions: at 0.1 µM
# [19] = biological target: Fibroblast growth factor receptor 3 (Homo sapiens) (UniProt P22607); conditions: at 1 µM
# [20] = biological target: Fibroblast growth factor receptor 4 (Homo sapiens) (UniProt P22455); conditions: at 0.1 µM;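 further: values are mean percent inhibition of FGFR4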
SMILES,inhibition [1],inhibition [2],inhibition [3],inhibition [4],inhibition [5],inhibition [6],inhibition [7],inhibition [8],inhibition [9],inhibition [10],inhibition [11],inhibition [12],inhibition [13],inhibition [14],inhibition [15],inhibition [16],inhibition [17],inhibition [18],inhibition [19],inhibition [20]
O=C1Nc2ccccc2/C1=C/Nc1ccc2[nH]c(=O)[nH]c2c1,20.6%,6.46%,5.55%,5.44%,5.98%,3.93%,2.8%,9.76%,15.3%,3.27%,12.1%,4.03%,5.17%,7.8%,16.5%,9.08%,35%,10%,33%,1.89%
CCn1c(-c2nonc2N)nc2c(C#CC(C)(C)O)nc(OCCNC)cc21,8.26%,-3.04%,4%,2.31%,2.13%,0.68%,3.83%,4.11%,7.02%,-0.15%,1.17%,4.11%,4.46%,6.92%,5.9%,5.4%,6.92%,7.79%,3.95%,4.43%
[O-][S+]1CCN(Cc2ccc(-c3ccc4ncnc(Nc5ccc(OCc6ccccc6)c(Cl)c5)c4c3)o2)CC1,5.17%,0.63%,1.88%,-0.7%,-0.05%,37.5%,72.6%,69.6%,84.3%,-2.55%,4.1%,1.31%,1.62%,-2.69%,1.21%,0.85%,3.74%,-0.22%,3.23%,-0.05%
CCOc1nccc2c1nc(-c1nonc1N)n2CC,13.1%,1.72%,2.82%,2.78%,0.5%,3.01%,9.5%,6.98%,18%,5.59%,6.51%,2.51%,2.14%,4.54%,7.51%,3.59%,10.6%,5%,10.9%,2.6%
OCc1ccc(-c2nc(-c3ccccn3)c(-c3ccc4c(c3)OCO4)[nH]2)cc1,11.4%,5.72%,3.87%,4.58%,4.09%,0.45%,-3.06%,11.6%,12.7%,2.2%,5.49%,3.6%,4.6%,5.91%,5.71%,5.49%,10.1%,6.26%,7.28%,0.04%
COC(=O)c1cncc(/C=C/c2c(C)cc(O)cc2C)c1,56.4%,6.09%,11.8%,6.99%,38.7%,1.31%,2.82%,7.72%,10%,2.19%,2%,1.96%,3.05%,4.08%,0.61%,4.05%,7.59%,6.59%,4.87%,-1.32%
CC(C)c1ccc2c(c1)NC(=O)/C2=N/Nc1ccc(S(N)(=O)=O)cc1,3.71%,0.49%,1.76%,1.07%,0.29%,3%,2.17%,1.45%,2.39%,0.16%,1%,0.91%,-0.14%,3.46%,-0.01%,0.48%,5.04%,1.14%,3.91%,2.58%
N#Cc1c(NC(=O)c2ccccc2F)sc2c1CCCC2,-0.34%,3.63%,0.77%,-2.29%,0.07%,-3.55%,1.39%,-2.08%,0.66%,-1.19%,1.99%,-0.84%,-1.66%,-6.27%,-0.77%,-3.13%,-2.53%,-2.94%,-1.6%,1.12%
O=C1Nc2ccc(-c3cccnc3)cc2C1=Cc1cc(Br)c(O)c(Br)c1,11%,4.6%,2.28%,2.97%,3.11%,-0.94%,4.88%,9.94%,14.9%,8.12%,9.05%,2.71%,2.85%,4.47%,1.74%,3.81%,5.51%,9.43%,8.18%,1.39%
CN1CCN(C(=O)c2ccc(NC(=O)Nc3ccc(N(C)c4ccnc(Nc5ccc(CS(C)(=O)=O)cc5)n4)cc3)cc2)CC1,34.3%,2.73%,3.2%,2.21%,11%,0.08%,3.94%,7.39%,17.1%,16.2%,63.9%,7.35%,43.4%,0.94%,4.44%,6.7%,12.8%,4.9%,5.11%,4.73%
NS(=O)(=O)c1cccc(Nc2cc(-c3ccc(F)cc3)n[nH]2)c1,10.6%,3.94%,2.26%,0.66%,3.57%,1.6%,6.2%,5.56%,11.3%,5.3%,6.71%,2.34%,2.7%,0.46%,3.62%,0.78%,9.22%,8.19%,8.88%,0.98%
CCn1c(-c2nonc2N)nc2ccc(F)cc21,12.6%,6.48%,4.6%,1.64%,1.12%,5.65%,14%,20.6%,20.7%,3.01%,7.92%,2.98%,2.83%,3.73%,10.2%,5.98%,4.55%,7.35%,5.83%,2.81%
CCS(=O)(=O)c1ccc(OC)c(Nc2nccc(N(C)c3ccc4c(C)n[nH]c4c3)n2)c1,43.6%,2.23%,6.04%,17.4%,65.8%,7.28%,13.4%,18.5%,60.5%,2.69%,34.3%,3.93%,6.48%,8.89%,37.3%,18.8%,56.1%,17.4%,54.7%,-0.42%

# Reference: ChEMBL document CHEMBL1961873, “Compounds: GSK PKIS; Assays: Nanosyn kinase panel” (2012)
